# Source: PubChem BioAssay (NCI)
# About 79,000 compounds went through this panel and 15% of them were active in at least one assay; those are over-represented in the sample as a whole. A number with no mark means an inactive call. Active and inactive are the calls of the source. No stated cut-off is given here; in the data, active means growth inhibition above about 70%; inactive means the rest.
# How the values were obtained:
# [1] = NCI Yeast Anticancer Drug Screen. Data for the rad52 strain (AID 147);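 further: 0% = growth of vehicle-treated control cultures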; conditions: S. cerevisiae rad52 mutant growth inhibition, stronger effect = higher value
# Method in brief: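 Measured: yeast growth inhibition. System: strain with a defined DNA damage repair alteration. Reference: vehicle-treated control cultures.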
# [2] = NCI Yeast Anticancer Drug Screen. Data for the wt1 strain (AID 149);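 further: 0% = growth of vehicle-treated wt1 cultures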; conditions: S. cerevisiae wt1 strain (SPY 50644) growth inhibition, stronger effect = higher value
# Method in brief: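 Vehicle-normalised growth inhibition; strain wt1; compound exposure.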
# [3] = NCI Yeast Anticancer Drug Screen. Data for the rad50EPP+ strain (AID 151);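 further: 0% = growth of vehicle-treated control cultures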; conditions: S. cerevisiae rad50 mutant strain, stronger effect = higher value
# Method in brief: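 One strain with a rad50 alteration (rad50EPP+) was compound-treated, its growth then compared to that of vehicle controls.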
# [4] = NCI Yeast Anticancer Drug Screen. Data for the mgt1 strain (AID 153); conditions: S. cerevisiae mgt1 mutant growth inhibition, stronger effect = higher value
# Method in brief: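 After exposure of the mgt1 yeast mutant to compound, growth was measured and reported as inhibition compared with vehicle controls.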
# [5] = NCI Yeast Anticancer Drug Screen. Data for the rad50 strain (AID 155);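 further: 0% = growth of vehicle-only cultures of the same strain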; conditions: S. cerevisiae rad50 strain growth inhibition, stronger effect = higher value
# Method in brief: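 A DNA repair-deficient yeast mutant serves as the test organism; compound-induced growth inhibition is calculated against vehicle-treated cells.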
# [6] = NCI Yeast Anticancer Drug Screen. Data for the mec2-1 strain (AID 157); conditions: S. cerevisiae mec2-1 strain, stronger effect = higher value
# Method in brief: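 Test agents were screened against the mec2-1 yeast strain, with defined DNA repair or cell cycle alteration. Growth was scored as inhibition against vehicle-only controls.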
# [7] = NCI Yeast Anticancer Drug Screen. Data for the sgs1 mgt1 strain (AID 161);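 further: 0% = growth of cultures given vehicle only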; conditions: S. cerevisiae sgs1 mgt1 strain, stronger effect = higher value
# Method in brief: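 Inhibition of yeast growth, normalised to vehicle-treated controls, is reported for a strain bearing genetic alterations in DNA damage repair.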
# [8] = NCI Yeast Anticancer Drug Screen. Data for the CLN2oe strain (AID 163);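 further: 0% = growth of vehicle-only control cultures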; conditions: S. cerevisiae CLN2oe strain, stronger effect = higher value
# Method in brief: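 Here, growth inhibition in a cell-cycle-altered yeast strain after compound exposure was quantified against vehicle control growth.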
# [9] = NCI Yeast Anticancer Drug Screen. Data for the cln2 rad14 strain (AID 165);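 further: 0% = growth equal to vehicle treated cultures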; conditions: S. cerevisiae cln2 rad14 strain, stronger effect = higher value
# Method in brief: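 Growth of compound-exposed yeast (cln2 rad14 genotype) measured and expressed as inhibition relative to vehicle.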
# [10] = NCI Yeast Anticancer Drug Screen. Data for the bub3 strain (AID 167); conditions: S. cerevisiae bub3 mutant strain, stronger effect = higher value
# Method in brief: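 Inhibition values come from growth of compound-treated mutant yeast normalised to vehicle-treated controls.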
# [11] = NCI Yeast Anticancer Drug Screen. Data for the wt2 strain (AID 169);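 further: 0% = growth of vehicle-treated yeast cultures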; conditions: S. cerevisiae wt2 strain growth inhibition, stronger effect = higher value
# Method in brief: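 Genetically defined yeast strains from a DNA-repair/cell-cycle panel were used. Compound-exposed yeast growth was measured, and the inhibition was calculated relative to vehicle treatment.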
# [12] = NCI Yeast Anticancer Drug Screen. Data for the mlh1 strain (AID 171);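 further: 0% = growth of vehicle-treated control cultures of the same strain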; conditions: S. cerevisiae mlh1 strain growth inhibition, stronger effect = higher value
# Method in brief: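 Here the genetically defined yeast mutant is grown with each compound, and the extent to which its growth falls below that of vehicle-exposed cells is reported.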
# [13] = NCI Yeast Anticancer Drug Screen. Data for the sgs1 strain (AID 173);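 further: 0% = growth of vehicle-only control cultures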; conditions: S. cerevisiae sgs1 mutant, stronger effect = higher value
# Method in brief: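 Relative growth inhibition, referenced to vehicle, was determined in a yeast strain with a defined alteration affecting DNA damage repair or cell cycle control after compound exposure.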
# [14] = NCI Yeast Anticancer Drug Screen. Data for the mlh1 rad18 strain (AID 175); conditions: S. cerevisiae mlh1 rad18 strain growth inhibition, stronger effect = higher value
# Method in brief: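 In this whole-cell yeast screen, a strain with altered DNA damage repair is challenged with compound, and its growth is measured against matched vehicle-treated controls.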
# [15] = NCI Yeast Anticancer Drug Screen. Data for the rad18 strain (AID 177); conditions: S. cerevisiae rad18 mutant growth inhibition, stronger effect = higher value
# Method in brief: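 Screen uses a yeast strain with a defined lesion in DNA damage repair; compound effect is read as loss of growth compared to untreated vehicle cultures.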
# [16] = NCI Yeast Anticancer Drug Screen. Data for the rad14 strain (AID 159);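 further: 0% = growth of vehicle-treated control cultures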; conditions: S. cerevisiae rad14 strain growth inhibition, stronger effect = higher value
# Method in brief: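 Vehicle-treated cultures served as the baseline for growth inhibition of a DNA repair-mutant yeast strain exposed to each compound.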
# [17] = at 5.0 µM (retest, dose inferred, filed as 0.5)
# [18] = at 50.0 µM (retest, dose inferred, filed as 5.0)
compound,measurement,setting,value
Nc1nnc(N)n1-n1c(N)nnc1N,growth inhibition,[1]; at 1.2 µM,-2%
same,growth inhibition,[1]; at 3.7 µM,-2%
same,growth inhibition,[1]; at 11.0 µM,-1%
same,growth inhibition,[1]; at 33.0 µM,0%
same,growth inhibition,[1]; at 100.0 µM,10%
same,growth inhibition,[2]; at 1.2 µM,-1%
same,growth inhibition,[2]; at 3.7 µM,2%
same,growth inhibition,[2]; at 11.0 µM,-2%
same,growth inhibition,[2]; at 33.0 µM,-2%
same,growth inhibition,[2]; at 100.0 µM,2%
same,growth inhibition,[3]; at 1.2 µM,1%
same,growth inhibition,[3]; at 3.7 µM,0%
same,growth inhibition,[3]; at 11.0 µM,-5%
same,growth inhibition,[3]; at 33.0 µM,-14%
same,growth inhibition,[3]; at 100.0 µM,-16%
same,growth inhibition,[4]; at 1.2 µM,-3%
same,growth inhibition,[4]; at 3.7 µM,-4%
same,growth inhibition,[4]; at 11.0 µM,-4%
same,growth inhibition,[4]; at 33.0 µM,-2%
same,growth inhibition,[4]; at 100.0 µM,1%
same,growth inhibition,[5]; at 1.2 µM,-3%
same,growth inhibition,[5]; at 3.7 µM,-1%
same,growth inhibition,[5]; [17],-8%
same,growth inhibition,[5]; at 11.0 µM,-3%
same,growth inhibition,[5]; at 33.0 µM,1%
same,growth inhibition,[5]; [18],92% (active)
same,growth inhibition,[5]; at 50.0 µM,56.1%
same,growth inhibition,[5]; at 100.0 µM,9%
same,growth inhibition,[6]; at 1.2 µM,1%
same,growth inhibition,[6]; at 3.7 µM,3%
same,growth inhibition,[6]; [17],-22%
same,growth inhibition,[6]; at 11.0 µM,4%
same,growth inhibition,[6]; at 33.0 µM,4%
same,growth inhibition,[6]; [18],36%
same,growth inhibition,[6]; at 50.0 µM,11.8%
same,growth inhibition,[6]; at 100.0 µM,2%
same,growth inhibition,[7]; [17],2%
same,growth inhibition,[7]; [18],89% (active)
same,growth inhibition,[7]; at 50.0 µM,27.9%
same,growth inhibition,[8]; at 1.2 µM,-3%
same,growth inhibition,[8]; at 3.7 µM,-14%
same,growth inhibition,[8]; at 11.0 µM,-8%
same,growth inhibition,[8]; at 33.0 µM,-6%
same,growth inhibition,[8]; at 100.0 µM,-4%
same,growth inhibition,[9]; [17],-2%
same,growth inhibition,[9]; [18],31%
same,growth inhibition,[9]; at 50.0 µM,-13.2%
same,growth inhibition,[10]; at 1.2 µM,-1%
same,growth inhibition,[10]; at 3.7 µM,-1%
same,growth inhibition,[10]; [17],-18%
same,growth inhibition,[10]; at 11.0 µM,2%
same,growth inhibition,[10]; at 33.0 µM,3%
same,growth inhibition,[10]; [18],57%
same,growth inhibition,[10]; at 50.0 µM,1.05%
same,growth inhibition,[10]; at 100.0 µM,0%
same,growth inhibition,[11]; at 1.2 µM,-1%
same,growth inhibition,[11]; at 3.7 µM,-1%
same,growth inhibition,[11]; at 11.0 µM,-5%
same,growth inhibition,[11]; at 33.0 µM,-2%
same,growth inhibition,[11]; at 100.0 µM,1%
same,growth inhibition,[12]; at 1.2 µM,0%
same,growth inhibition,[12]; at 3.7 µM,0%
same,growth inhibition,[12]; at 11.0 µM,0%
same,growth inhibition,[12]; at 33.0 µM,-1%
same,growth inhibition,[12]; at 100.0 µM,2%
same,growth inhibition,[13]; at 1.2 µM,0%
same,growth inhibition,[13]; at 3.7 µM,-1%
same,growth inhibition,[13]; at 11.0 µM,-1%
same,growth inhibition,[13]; at 33.0 µM,-1%
same,growth inhibition,[13]; at 100.0 µM,4%
same,growth inhibition,[14]; [17],49%
same,growth inhibition,[14]; [18],96% (active)
same,growth inhibition,[14]; at 50.0 µM,19.1%
same,growth inhibition,[15]; at 1.2 µM,0%
same,growth inhibition,[15]; at 3.7 µM,-4%
same,growth inhibition,[15]; at 11.0 µM,-5%
same,growth inhibition,[15]; at 33.0 µM,-4%
same,growth inhibition,[15]; at 100.0 µM,9%
COC(COC(=O)N1CCN(C=O)CC1)C1=C(N2CC2)C(=O)C(C)=C(N2CC2)C1=O (stereo unspecified),growth inhibition,[1]; at 1.2 µM,4%
same,growth inhibition,[1]; at 3.7 µM,18%
same,growth inhibition,[1]; at 11.0 µM,30%
same,growth inhibition,[1]; at 33.0 µM,66%
same,growth inhibition,[1]; at 100.0 µM,79% (active)
same,growth inhibition,[2]; at 1.2 µM,10%
same,growth inhibition,[2]; at 3.7 µM,12%
same,growth inhibition,[2]; at 11.0 µM,22%
same,growth inhibition,[2]; at 33.0 µM,39%
same,growth inhibition,[2]; at 100.0 µM,47%
same,growth inhibition,[3]; at 1.2 µM,-44%
same,growth inhibition,[3]; at 3.7 µM,-38%
same,growth inhibition,[3]; at 11.0 µM,-35%
same,growth inhibition,[3]; at 33.0 µM,-8%
same,growth inhibition,[3]; at 100.0 µM,-5%
same,growth inhibition,[5]; at 1.2 µM,17%
same,growth inhibition,[5]; at 3.7 µM,35%
same,growth inhibition,[5]; [17],64%
same,growth inhibition,[5]; at 11.0 µM,43%
same,growth inhibition,[5]; at 33.0 µM,53%
same,growth inhibition,[5]; [18],22%
same,growth inhibition,[5]; at 50.0 µM,35.3%
same,growth inhibition,[5]; at 100.0 µM,79% (active)
same,growth inhibition,[6]; at 1.2 µM,-6%
same,growth inhibition,[6]; at 3.7 µM,1%
same,growth inhibition,[6]; [17],19%
same,growth inhibition,[6]; at 11.0 µM,6%
same,growth inhibition,[6]; at 33.0 µM,36%
same,growth inhibition,[6]; [18],35%
same,growth inhibition,[6]; at 50.0 µM,32.9%
same,growth inhibition,[6]; at 100.0 µM,67%
same,growth inhibition,[16]; at 1.2 µM,4%
same,growth inhibition,[16]; at 3.7 µM,1%
same,growth inhibition,[16]; at 11.0 µM,6%
same,growth inhibition,[16]; at 33.0 µM,39%
same,growth inhibition,[16]; at 100.0 µM,74% (active)
same,growth inhibition,[7]; [17],-8%
same,growth inhibition,[7]; [18],26%
same,growth inhibition,[7]; at 50.0 µM,40.4%
same,growth inhibition,[8]; at 1.2 µM,12%
same,growth inhibition,[8]; at 3.7 µM,23%
same,growth inhibition,[8]; at 11.0 µM,25%
same,growth inhibition,[8]; at 33.0 µM,29%
same,growth inhibition,[8]; at 100.0 µM,53%
same,growth inhibition,[9]; [17],-11%
same,growth inhibition,[9]; [18],27%
same,growth inhibition,[9]; at 50.0 µM,34.5%
same,growth inhibition,[10]; at 1.2 µM,-18%
same,growth inhibition,[10]; at 3.7 µM,-3%
same,growth inhibition,[10]; [17],-2%
same,growth inhibition,[10]; at 11.0 µM,-4%
same,growth inhibition,[10]; at 33.0 µM,10%
same,growth inhibition,[10]; [18],1%
same,growth inhibition,[10]; at 50.0 µM,-10.2%
same,growth inhibition,[10]; at 100.0 µM,18%
same,growth inhibition,[11]; at 1.2 µM,-27%
same,growth inhibition,[11]; at 3.7 µM,-33%
same,growth inhibition,[11]; at 11.0 µM,-25%
same,growth inhibition,[11]; at 33.0 µM,-17%
same,growth inhibition,[11]; at 100.0 µM,-2%
same,growth inhibition,[12]; at 1.2 µM,-7%
same,growth inhibition,[12]; at 3.7 µM,-32%
same,growth inhibition,[12]; at 11.0 µM,-9%
same,growth inhibition,[12]; at 33.0 µM,17%
same,growth inhibition,[12]; at 100.0 µM,38%
same,growth inhibition,[13]; at 1.2 µM,20%
same,growth inhibition,[13]; at 3.7 µM,14%
same,growth inhibition,[13]; at 11.0 µM,24%
same,growth inhibition,[13]; at 33.0 µM,40%
same,growth inhibition,[13]; at 100.0 µM,64%
same,growth inhibition,[14]; [17],23%
same,growth inhibition,[14]; [18],74% (active)
same,growth inhibition,[14]; at 50.0 µM,79.4% (active)
same,growth inhibition,[15]; at 1.2 µM,26%
same,growth inhibition,[15]; at 3.7 µM,59%
same,growth inhibition,[15]; at 11.0 µM,79% (active)
same,growth inhibition,[15]; at 33.0 µM,89% (active)
same,growth inhibition,[15]; at 100.0 µM,93% (active)
